Measured values as given in PubChem BioAssay (Tox21).
“And” between values parts separate entries of the source, which are not always exact repeats. Equal entries are not always repeated. Inconclusive results are not listed. Some structures have more than one record in an assay (separate samples or runs), and their calls can disagree. The source made the active and inactive calls. Unless noted, calls come from the whole dose curve; as a rule, active = well fitted curve in the direction sought with a large enough effect in the repeat runs; inconclusive = weak or mixed curves; inactive = no such curve, though single readings can be large; an effect the other way counts as inactive or inconclusive.

Legend:
[1] = target: Thyrotropin receptor (Homo sapiens) (UniProt P16473); experiment: qHTS assay to identify small molecule antagonists of the thyroid stimulating hormone receptor (TSHR) signaling pathway (AID 1259385; calls by dose curve; note: nearly all actives have a fitted effect of over 20% in size)
Outline: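 TSHR-HEK293 cells were plated and held 18 h at 37C/5% CO2, then given compound plus Ro20-1724 and stimulated with TSH at 1.5 ng/mL final. After 30 min at room temperature, cAMP was detected with cAMP-d2/anti-cAMP-cryptate (1 h) by fluorescence.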

[2] = qHTS assay to identify small molecule agonists of the estrogen receptor alpha (ER-alpha) signaling pathway in the presence of an antagonist - cell viability counter screen (AID 1259386);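 note: cells exposed to compounds for 22 h at 37 °C before the viability read; nearly all actives have a fitted effect of over 30% in size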; note: potency is the fitted concentration of half-maximal effect
Outline: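 VM7Luc4E2, stripped-serum pre-culture 5 d; 24hr plating; +ICI-182,780 10.0nM final; cpds 15 conc, 22hr, 37C/5% CO2; CellTiter-Fluor added at 21hr, fluorescence 1hr later.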

[3] = target: Progesterone receptor (Homo sapiens) (UniProt P06401); experiment: qHTS assay to identify small molecule agonists of the progesterone receptor (PR) signaling pathway (AID 1346784; calls by dose curve; note: nearly all actives have a fitted effect of over 30% in size)
Outline: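 PR-UAS-bla HEK 293T cells carrying a UAS-driven beta-lactamase reporter were seeded in medium with 2% charcoal-stripped FBS, preincubated 6 hr at 37C, then exposed to compounds in DMSO for 16 hr; agonism was read by LiveBLAzer B/G FRET fluorescence.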

[4] = qHTS assay to identify small molecule antagonists of the progesterone receptor (PR) signaling pathway - cell viability counter screen (AID 1346798); note: nearly all actives have a fitted effect of over 50% in size; note: potency is the fitted concentration of half-maximal effect
Outline: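 PR-UAS-bla HEK293T cells in medium with 2% charcoal-stripped FBS were treated with compounds plus R5020 for 16 hr at 37C. Cell viability was then read by CellTiter-Glo luminescence after 30 min at room temperature in the same wells.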

[5] = qHTS assay to identify small molecule agonists of the progesterone receptor (PR) signaling pathway - cell viability counter screen (AID 1346799; calls by dose curve; note: nearly all actives have a fitted effect of over 45% in size; note: potency is the fitted concentration of half-maximal effect)
Outline: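 PR-UAS-bla HEK293T cells, 3,000 per well in medium with 2% charcoal-stripped FBS, were preincubated 6 hr at 37C, then exposed to compounds for 16 hr; viability was read as CellTiter-Glo luminescence after 30 min at room temperature.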

[6] = qHTS assay to identify small molecule antagonists of the TGF-beta/Smad signaling pathway - cell viability counter screen (AID 1346824); note: nearly all actives have a fitted effect of over 50% in size
Outline: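 SBE-bla HEK 293T cells were plated overnight at 37 C, then given compounds in DMSO plus TGF-beta1 (added as 0.25 ng/mL solution) for 5 hr. After the bla read, CellTiter-Glo was added to the same wells and luminescence read after 30 min at room temperature.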

[7] = qHTS assay to identify small molecule agonists of the TGF-beta/Smad signaling pathway - cell viability counter screen (AID 1346829); note: top concentration of the series differs between compounds; nearly all actives have a fitted effect of over 45% in size
Outline: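 Tox21 qHTS format: SBE-bla HEK 293T cells treated with DMSO-dissolved compounds for 5 hr; CellTiter-Glo luminescence after 30 min at room temperature.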

[8] = qHTS assay to identify small molecule agonists of the TGF-beta/Smad signaling pathway (AID 1346859; active = well fitted activation curve with a large enough effect in the signal ratio in the repeat runs, not every such curve was filed as active; the % refers to the signal ratio; note: series mostly up to about 77 µM)
Outline: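 HEK 293T cells stably carrying a beta-lactamase reporter driven by the Smad binding element were seeded overnight, exposed to DMSO-dissolved compounds for 5 hr at 37 C, 5% CO2, then loaded with FRET substrate for 2 hr at room temperature.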

[9] = target: Thyrotropin-releasing hormone receptor (Homo sapiens) (UniProt P34981); experiment: qHTS assay to identify small molecule antagonists of the thyrotropin-releasing hormone receptor (TRHR) signaling pathway (AID 1346877; active = well fitted inhibition curve with a large enough effect in the repeat runs, not every such curve was filed as active; note: series mostly up to about 51 µM)
Outline: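 Intracellular calcium fluorescence, read kinetically every second over 3 min, reports TRH-evoked signalling in HEK293 cells carrying TRHR. Test compounds were added 5 min ahead of a 1 nM TRH challenge.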

[10] = Human pregnane X receptor (PXR) small molecule agonists, qHTS cell viability counter screen (AID 1346977); note: nearly all actives have a fitted effect of over 50% in size; note: potency is the fitted concentration of half-maximal effect
Outline: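 PXR-Luc HepG2 cells in medium with 5% charcoal-stripped FBS were pre-incubated 5hr, then exposed to compounds for 24hr at 37C. Viability was read in the same wells by CellTiter-Fluor fluorescence, reagent added after 23hr with a 1hr incubation.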

[11] = Caspase-3/7 induction in CHO-K1 cells by small molecules, qHTS cell viability counter screen (AID 1346979); note: nearly all actives have a fitted effect of over 35% in size; note: potency is the fitted concentration of half-maximal effect
Outline: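 Wild-type CHO-K1 cells were seeded at 1,500 per well, rested 5hr at 37 C, then exposed to compounds in DMSO. After 16hr, CellTiter-Fluor reagent was added and fluorescence read 1hr later as the viability measure.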

[12] = Caspase-3/7 induction in CHO-K1 cells by small molecules, qHTS assay (AID 1346980); note: nearly all actives have a fitted effect of over 15% in size; note: potency is the fitted concentration of half-maximal effect
Outline: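 Wild-type cells were seeded at 1,500 per well and settled 5 hr at 37 C, 5% CO2, then exposed to DMSO-dissolved compounds for 17 hr. Caspase-Glo 3/7 reagent was added, and luminescence was read after 30min at room temperature.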

[13] = Caspase-3/7 induction in HepG2 cells by small molecules, qHTS cell viability counter screen (AID 1346981); note: nearly all actives have a fitted effect of over 30% in size; note: potency is the fitted concentration of half-maximal effect
Outline: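 HepG2, WT, 2,000 cells/well; 5 hr pre-incubation 37 C/5% CO2; compound pin-transferred from DMSO; 16 hr exposure; CellTiter-Fluor, 1 hr; fluorescence read.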

[14] = target: Nuclear receptor subfamily 1 group I member 2 (Homo sapiens) (UniProt O75469); experiment: Human pregnane X receptor (PXR) small molecule agonists, qHTS assay (AID 1346982); note: nearly all actives have a fitted effect of over 35% in size; note: potency is the fitted concentration of half-maximal effect
Outline: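 Luciferase signal from ONE-Glo (30 min, room temperature) measured activation of hPXR-driven CYP3A4 reporter expression in PXR-Luc HepG2 cells treated with compounds for 24 hr at 37 C.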

[15] = target: Progesterone receptor (Homo sapiens) (UniProt P06401); experiment: qHTS assay to identify small molecule antagonists of the progesterone receptor (PR) signaling pathway (AID 1346795; active = well fitted inhibition curve with a large enough effect in the signal ratio in the repeat runs, not every such curve was filed as active; the % refers to the signal ratio)
Outline: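 PR-UAS-bla HEK293T cells carrying a UAS-driven beta-lactamase reporter were plated in medium with 2% charcoal-stripped FBS and rested 6 hr at 37C. Compounds were added with 1 nM R5020 (final) for 16 hr, then FRET substrate loaded 2 hr at room temperature.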

[16] = target: Thyrotropin-releasing hormone receptor (Homo sapiens) (UniProt P34981); experiment: qHTS assay to identify small molecule agonists of the thyrotropin-releasing hormone receptor (TRHR) signaling pathway (AID 1346891; calls by dose curve; note: series mostly up to about 58 µM)
Outline: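 TRHR-expressing HEK293 cells were plated 18 h at 37 °C/5% CO2, loaded with calcium dye 2 h at 37 °C, then given compound in DMSO; fluorescence was read kinetically for 3 min at 1 s intervals.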

[17] = Caspase-3/7 induction in HepG2 cells by small molecules, qHTS assay (AID 1346978); note: nearly all actives have a fitted effect of over 15% in size
Outline: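 Wild-type HepG2 cells (2,000/well) were settled 5 h at 37 C, 5% CO2, then exposed to compounds in DMSO for 17 h. Caspase-3/7 activity was read by luminescence 30 min after adding Caspase-Glo 3/7 reagent at room temperature.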

[18] = target: Nuclear receptor subfamily 1 group I member 2 (Rattus norvegicus) (UniProt Q9R1A7); experiment: Rat pregnane X receptor (rPXR) activation by small molecules, qHTS assay (AID 1346983); details: rPXR luciferase reporter cells, One-Glo luminescence, 24 h; max activation: stronger effect = higher value; note: nearly all actives have a fitted effect of over 20% in size; note: potency is the fitted concentration of half-maximal effect
Outline: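 Cell-based rPXR luciferase reporter assay, 2,000 cells per well, rested 5hr at 37 C before compound addition in DMSO, then 24 hr at 37 C. One-Glo reagent was added and luminescence read after 30 min at room temperature.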

[19] = target: Nuclear receptor subfamily 1 group I member 2 (Homo sapiens) (UniProt O75469); experiment: CYP3A4 induction through human pregnane X receptor (PXR) by small molecules, qHTS assay (AID 1346984); note: nearly all actives have a fitted effect of over 40% in size
Outline: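 Luminescence readout: luciferase signal after One-Glo (30 min, room temperature), following 3 h at 37C with 3uM final Luciferin-IPA P450 substrate. Cells were DPX-2 (HepG2, PXR/CYP3A4-luc co-transfected) dosed for 24 h.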

[20] = target: Nuclear receptor subfamily 1 group I member 2 (Homo sapiens) (UniProt O75469); experiment: Human pregnane X receptor (PXR) activation by small molecules, qHTS assay (AID 1346985); note: nearly all actives have a fitted effect of over 40% in size
Outline: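 DPX-2 cells (HepG2 co-transfected with a PXR response element and a CYP3A4-promoter luciferase construct) were seeded at 2,000 per well, rested 5 hr at 37C, then exposed to DMSO-dissolved compounds for 24 hr. Activation was read as luciferase luminescence.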
% is set by controls: 0 for no effect and ±100 for the full control effect.

Progesterone receptor (Homo sapiens), sequence (P06401 whole entry, looked up): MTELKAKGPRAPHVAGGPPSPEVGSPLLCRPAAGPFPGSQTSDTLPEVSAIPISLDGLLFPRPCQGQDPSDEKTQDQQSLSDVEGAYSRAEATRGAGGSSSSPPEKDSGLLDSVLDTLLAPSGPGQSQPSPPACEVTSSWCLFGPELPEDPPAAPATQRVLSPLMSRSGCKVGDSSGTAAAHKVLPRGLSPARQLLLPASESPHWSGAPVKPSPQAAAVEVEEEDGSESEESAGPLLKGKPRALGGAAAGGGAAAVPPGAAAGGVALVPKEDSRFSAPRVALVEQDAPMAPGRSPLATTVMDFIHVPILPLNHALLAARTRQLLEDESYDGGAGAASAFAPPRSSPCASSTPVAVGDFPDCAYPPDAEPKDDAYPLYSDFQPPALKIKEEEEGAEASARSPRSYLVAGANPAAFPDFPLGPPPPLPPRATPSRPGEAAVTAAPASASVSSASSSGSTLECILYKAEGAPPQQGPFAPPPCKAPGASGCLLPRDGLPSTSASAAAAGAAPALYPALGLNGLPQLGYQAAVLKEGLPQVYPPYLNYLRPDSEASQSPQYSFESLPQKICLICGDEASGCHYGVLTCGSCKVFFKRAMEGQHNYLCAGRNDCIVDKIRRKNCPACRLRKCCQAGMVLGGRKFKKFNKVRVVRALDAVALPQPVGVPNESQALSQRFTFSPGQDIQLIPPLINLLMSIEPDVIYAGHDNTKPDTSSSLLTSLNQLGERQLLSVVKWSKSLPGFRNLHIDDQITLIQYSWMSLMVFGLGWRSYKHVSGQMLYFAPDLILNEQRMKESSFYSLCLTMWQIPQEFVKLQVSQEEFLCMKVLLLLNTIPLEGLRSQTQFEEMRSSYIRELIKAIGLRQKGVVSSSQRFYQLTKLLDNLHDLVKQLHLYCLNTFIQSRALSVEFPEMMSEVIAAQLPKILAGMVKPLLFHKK
Thyrotropin receptor (Homo sapiens), sequence (P16473 whole entry, looked up): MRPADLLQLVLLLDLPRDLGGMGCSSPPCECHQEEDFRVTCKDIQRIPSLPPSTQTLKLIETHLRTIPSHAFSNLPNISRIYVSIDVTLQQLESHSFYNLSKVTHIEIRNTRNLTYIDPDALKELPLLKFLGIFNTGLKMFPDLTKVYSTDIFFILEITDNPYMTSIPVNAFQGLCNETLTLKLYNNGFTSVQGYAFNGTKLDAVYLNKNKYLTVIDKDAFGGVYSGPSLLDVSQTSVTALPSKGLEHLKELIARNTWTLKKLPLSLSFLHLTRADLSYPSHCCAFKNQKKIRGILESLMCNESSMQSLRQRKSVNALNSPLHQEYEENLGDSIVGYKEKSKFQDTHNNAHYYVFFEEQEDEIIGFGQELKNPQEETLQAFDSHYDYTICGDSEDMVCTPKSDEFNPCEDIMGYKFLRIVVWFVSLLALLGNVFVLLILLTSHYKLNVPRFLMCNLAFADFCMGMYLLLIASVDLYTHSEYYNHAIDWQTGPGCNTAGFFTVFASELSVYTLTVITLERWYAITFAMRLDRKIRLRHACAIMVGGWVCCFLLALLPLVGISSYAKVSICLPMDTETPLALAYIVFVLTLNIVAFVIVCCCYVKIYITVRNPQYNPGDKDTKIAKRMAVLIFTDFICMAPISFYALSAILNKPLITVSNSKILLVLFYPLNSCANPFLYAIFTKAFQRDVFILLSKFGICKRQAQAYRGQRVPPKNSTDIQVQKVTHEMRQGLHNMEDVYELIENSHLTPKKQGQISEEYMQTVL
Nuclear receptor subfamily 1 group I member 2 (Homo sapiens), sequence (O75469 whole entry, looked up): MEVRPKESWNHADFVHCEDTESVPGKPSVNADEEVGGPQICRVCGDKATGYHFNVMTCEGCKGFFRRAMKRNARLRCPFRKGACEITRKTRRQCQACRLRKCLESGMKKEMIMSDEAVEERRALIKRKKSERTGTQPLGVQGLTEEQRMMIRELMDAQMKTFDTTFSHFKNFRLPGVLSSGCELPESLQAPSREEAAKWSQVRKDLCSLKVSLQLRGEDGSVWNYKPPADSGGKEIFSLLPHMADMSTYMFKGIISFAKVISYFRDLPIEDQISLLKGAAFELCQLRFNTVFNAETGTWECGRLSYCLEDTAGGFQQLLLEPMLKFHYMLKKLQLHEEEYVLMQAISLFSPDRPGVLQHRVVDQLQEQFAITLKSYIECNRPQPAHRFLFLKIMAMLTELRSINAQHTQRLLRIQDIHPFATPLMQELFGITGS
Thyrotropin-releasing hormone receptor (Homo sapiens), sequence (P34981 whole entry, looked up): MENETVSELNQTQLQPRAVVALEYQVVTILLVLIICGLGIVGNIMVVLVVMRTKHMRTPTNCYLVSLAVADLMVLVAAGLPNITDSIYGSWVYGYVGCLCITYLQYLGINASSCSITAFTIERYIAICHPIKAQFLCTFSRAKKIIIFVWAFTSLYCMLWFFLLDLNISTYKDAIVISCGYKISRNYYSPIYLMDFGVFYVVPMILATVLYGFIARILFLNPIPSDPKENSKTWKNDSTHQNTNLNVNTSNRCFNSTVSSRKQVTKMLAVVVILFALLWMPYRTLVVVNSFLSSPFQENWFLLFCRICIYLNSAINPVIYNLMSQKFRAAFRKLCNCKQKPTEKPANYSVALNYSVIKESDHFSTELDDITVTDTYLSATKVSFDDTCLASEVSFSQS
Nuclear receptor subfamily 1 group I member 2 (Rattus norvegicus), sequence (Q9R1A7 whole entry, looked up): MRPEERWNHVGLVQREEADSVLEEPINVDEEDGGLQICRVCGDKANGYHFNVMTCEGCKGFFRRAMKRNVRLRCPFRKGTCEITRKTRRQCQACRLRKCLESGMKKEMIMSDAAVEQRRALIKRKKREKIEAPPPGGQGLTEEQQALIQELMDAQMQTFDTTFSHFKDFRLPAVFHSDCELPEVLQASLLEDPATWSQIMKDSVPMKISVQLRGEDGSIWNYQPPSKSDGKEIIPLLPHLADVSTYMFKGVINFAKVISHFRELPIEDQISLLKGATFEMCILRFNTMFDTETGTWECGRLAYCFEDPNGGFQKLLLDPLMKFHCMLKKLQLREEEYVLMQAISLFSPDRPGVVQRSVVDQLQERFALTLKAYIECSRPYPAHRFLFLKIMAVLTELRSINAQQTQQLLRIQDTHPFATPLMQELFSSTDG

Nc1c(S(=O)(=O)O)cc(Br)c2c1C(=O)c1ccccc1C2=O
active: Potency [2] 30.6 µM | Potency [10] 31.3 µM and 27.3 µM | Potency [11] 48.6 µM
inactive and 48.6 µM (active): Potency [13] | Potency [14]
inactive: outcome [1] | Potency [3] | Potency [4] | Potency [5] | Potency [6] | Potency [7] | outcome [8] | outcome [9] | Potency [12]

Cc1ccc(N)c(S(=O)(=O)O)c1
inactive: outcome [1] | Potency [2] | Potency [3] | Potency [15] | Potency [5] | Potency [6] | Potency [7] | outcome [8] | outcome [9] | Potency [16] | Potency [10] | Potency [11] | Potency [12] | Potency [13] | Potency [14]

S=c1nc[nH]c2nc[nH]c12
inactive: outcome [1] | Potency [2] | Potency [3] | outcome [8] | outcome [9] | Potency [16] | Potency [10] | Potency [17] | Potency [11] | Potency [12] | Potency [14] | max activation [18] -6.82% | outcome [19]
active: Potency [4] 8.41 µM | Potency [5] 4.74 µM and 11.9 µM

Nc1nc2ncc(CNc3ccc(C(=O)N[C@@H](CCC(=O)O)C(=O)O)cc3)nc2c(=O)[nH]1
inactive: outcome [1] | Potency [2] | Potency [3] | Potency [4] | Potency [5] | Potency [6] | Potency [7] | outcome [8] | Potency [10] | Potency [17] | Potency [11] | Potency [12] | Potency [13] | Potency [14] | max activation [18] -0.844% | outcome [19] | outcome [20]

CCOC(=O)/C=C\C(=O)OCC
inactive: outcome [1] | Potency [2] | Potency [3] | Potency [15] | Potency [5] | Potency [6] | Potency [7] | outcome [8] | outcome [9] | Potency [10] | Potency [11] | Potency [12] | Potency [13] | Potency [14]

CCCCC(CC)COC(=O)CCCCCCCC(=O)OCC(CC)CCCC (configuration not stated)
24.3 µM (active) and inactive: Potency [14]
inactive: outcome [1] | Potency [2] | Potency [3] | Potency [6] | Potency [7] | outcome [8] | outcome [9] | Potency [16] | Potency [10] | Potency [17] | Potency [12] | Potency [13]
54.5 µM (active) and inactive: Potency [5]
43.3 µM (active) and inactive: Potency [11]

NS(=O)(=O)c1cc2c(cc1Cl)NC=NS2(=O)=O
inactive: outcome [1] | Potency [2] | Potency [3] | Potency [15] | Potency [5] | Potency [6] | Potency [7] | outcome [8] | outcome [9] | Potency [10] | Potency [17] | Potency [11] | Potency [12] | Potency [13]

CCCCCCOC(C)=O
inactive and 8.63 µM (active): Potency [5]
inactive: outcome [1] | Potency [2] | Potency [3] | Potency [15] | Potency [6] | Potency [7] | outcome [8] | Potency [10] | Potency [17] | Potency [11] | Potency [12] | Potency [13] | Potency [14]

c1ccc2ccccc2c1
inactive: outcome [1] | Potency [2] | Potency [3] | Potency [4] | Potency [5] | Potency [6] | Potency [7] | outcome [8] | outcome [9] | Potency [10] | Potency [11] | Potency [12] | Potency [13] | Potency [14] | max activation [18] -0.655% | outcome [19] | outcome [20]

NCc1cccc(CN)c1
inactive: outcome [1] | Potency [2] | Potency [3] | Potency [4] | Potency [5] | Potency [6] | Potency [7] | outcome [8] | outcome [9] | Potency [10] | Potency [17] | Potency [11] | Potency [12] | Potency [13]

CCCCC(CC)COC(C)=O (configuration not stated)
inactive: outcome [1] | Potency [2] | Potency [3] | Potency [4] | Potency [5] | Potency [6] | Potency [7] | outcome [8] | outcome [9] | Potency [16] | Potency [10] | Potency [17] | Potency [11] | Potency [12] | Potency [13] | Potency [14]

C=C(C)C(=O)OCCC[Si](OC)(OC)OC
inactive: outcome [1] | Potency [2] | Potency [3] | Potency [4] | Potency [5] | Potency [6] | Potency [7] | outcome [8] | outcome [9] | Potency [16] | Potency [10] | Potency [17] | Potency [11] | Potency [12] | Potency [13]
60.4 µM (active) and inactive: Potency [14]

CC1=C(CC(=O)O)c2cc(F)ccc2/C1=C\c1ccc(S(C)=O)cc1 (configuration not stated)
21.7 µM (active) and inactive: Potency [14]
inactive: outcome [1] | Potency [2] | Potency [3] | Potency [15] | Potency [5] | Potency [6] | Potency [7] | Potency [10] | Potency [11] | Potency [12] | Potency [13] | max activation [18] -1.51% | outcome [19] | outcome [20]

CNC[C@H](O)[C@@H](O)[C@H](O)[C@H](O)CO
inactive: outcome [1] | Potency [2] | Potency [3] | Potency [4] | Potency [5] | Potency [6] | Potency [7] | outcome [8] | outcome [9] | Potency [10] | Potency [11] | Potency [12] | Potency [13] | Potency [14] | max activation [18] -2.23% | outcome [19] | outcome [20]

CCCCC(CC)C(=O)OCCOCCOCCOC(=O)C(CC)CCCC (configuration not stated)
inactive: outcome [1] | Potency [2] | Potency [3] | Potency [4] | Potency [5] | Potency [6] | Potency [7] | outcome [8] | outcome [9] | Potency [16] | Potency [10] | Potency [11] | Potency [12] | Potency [13] | Potency [14]

COC(=O)Nc1nc2ccc(Sc3ccccc3)cc2[nH]1
active: Potency [11] 30.6 µM and 10.6 µM | Potency [12] 54.5 µM | Potency [18] 1.26 µM
inactive: outcome [1] | Potency [2] | Potency [3] | Potency [4] | Potency [6] | Potency [7] | outcome [8] | outcome [9] | Potency [10] | Potency [17] | Potency [13]
